Common to all, as to experiment: DAPPL (digital affinity profiling via proximity ligation, sequencing); 10 mM Tris-HCl pH 7.5, 50 mM NaCl, 1 mM DTT, 4% glycerol, room temperature, 30 min; GST-TFs on glutathione beads, 16-mer random dsDNA library, 0.1% formaldehyde crosslink after washing; high values mean tight binding
Holding throughout (details): protein: recombinant; tags: N-terminal GST; dsDNA, one strand shown

One experiment addresses T1, FLI1 (Homo sapiens, UniProt Q01543 1-452).
T1 sequence: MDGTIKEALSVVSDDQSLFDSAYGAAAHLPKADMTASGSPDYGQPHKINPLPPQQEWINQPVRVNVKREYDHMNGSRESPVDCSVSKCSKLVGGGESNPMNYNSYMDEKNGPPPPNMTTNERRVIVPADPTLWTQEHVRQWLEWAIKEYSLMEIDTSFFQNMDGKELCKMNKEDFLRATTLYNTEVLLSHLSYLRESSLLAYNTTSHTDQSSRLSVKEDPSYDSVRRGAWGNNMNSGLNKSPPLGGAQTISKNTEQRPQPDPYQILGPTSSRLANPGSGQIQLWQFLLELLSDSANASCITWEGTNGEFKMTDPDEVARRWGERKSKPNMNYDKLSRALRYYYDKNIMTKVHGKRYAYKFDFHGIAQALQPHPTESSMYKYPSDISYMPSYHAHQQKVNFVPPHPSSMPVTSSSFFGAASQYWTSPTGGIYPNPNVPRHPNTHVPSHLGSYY
Summed up: (§1)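 Human transcription factors fused to GST were expressed in yeast, captured on glutathione beads, given DNA barcodes and pooled with a GST-only negative control. Pools were incubated with 200 nmole of a 16-mer random double-stranded DNA library in Tris/NaCl/DTT/glycerol buffer at room temperature for 30 min. They were then washed, crosslinked with 0.1% formaldehyde, proximity-ligated (BsaI/T4 ligase, 1 h, 37 °C), PCR-amplified and sequenced on an Illumina NextSeq500. Binding signal is each 6-mer's read frequency for a factor divided by its frequency for the GST control.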

For a further experiment, the target named is T2, ELK1 (Homo sapiens, UniProt P19419 1-428).
T2 sequence: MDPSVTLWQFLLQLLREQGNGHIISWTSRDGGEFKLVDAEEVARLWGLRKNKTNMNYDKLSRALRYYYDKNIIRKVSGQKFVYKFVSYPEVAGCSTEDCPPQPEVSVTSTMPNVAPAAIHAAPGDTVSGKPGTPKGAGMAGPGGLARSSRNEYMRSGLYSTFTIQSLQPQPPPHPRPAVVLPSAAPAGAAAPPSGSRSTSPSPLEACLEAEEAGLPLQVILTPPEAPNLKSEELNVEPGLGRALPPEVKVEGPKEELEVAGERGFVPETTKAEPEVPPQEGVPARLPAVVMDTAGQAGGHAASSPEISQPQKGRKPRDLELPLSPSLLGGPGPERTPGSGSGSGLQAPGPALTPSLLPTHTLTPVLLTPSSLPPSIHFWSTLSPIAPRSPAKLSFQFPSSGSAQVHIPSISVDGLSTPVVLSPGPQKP
Summed up: as §1

A further experiment has as its target T3, ERG (Homo sapiens, UniProt P11308 1-479).
T3 sequence: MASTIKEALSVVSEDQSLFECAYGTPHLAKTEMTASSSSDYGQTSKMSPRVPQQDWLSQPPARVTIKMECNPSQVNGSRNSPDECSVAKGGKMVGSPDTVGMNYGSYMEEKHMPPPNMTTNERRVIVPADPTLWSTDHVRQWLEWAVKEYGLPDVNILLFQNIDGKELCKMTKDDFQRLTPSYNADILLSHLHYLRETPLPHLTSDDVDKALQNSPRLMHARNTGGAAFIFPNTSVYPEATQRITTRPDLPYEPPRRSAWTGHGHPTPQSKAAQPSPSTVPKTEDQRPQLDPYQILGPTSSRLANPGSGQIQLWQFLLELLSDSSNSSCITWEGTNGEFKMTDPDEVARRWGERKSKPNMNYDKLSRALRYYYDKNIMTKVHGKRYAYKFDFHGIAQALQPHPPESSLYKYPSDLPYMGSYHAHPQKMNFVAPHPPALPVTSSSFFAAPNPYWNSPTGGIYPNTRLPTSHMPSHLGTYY
Summed up: as §1

In a further experiment the target is ELF1 (Homo sapiens, UniProt P32519 1-619). Summed up: as §1
Another experiment has as its target T4, EHF (Homo sapiens, UniProt Q9NZC4 1-300).
T4 sequence: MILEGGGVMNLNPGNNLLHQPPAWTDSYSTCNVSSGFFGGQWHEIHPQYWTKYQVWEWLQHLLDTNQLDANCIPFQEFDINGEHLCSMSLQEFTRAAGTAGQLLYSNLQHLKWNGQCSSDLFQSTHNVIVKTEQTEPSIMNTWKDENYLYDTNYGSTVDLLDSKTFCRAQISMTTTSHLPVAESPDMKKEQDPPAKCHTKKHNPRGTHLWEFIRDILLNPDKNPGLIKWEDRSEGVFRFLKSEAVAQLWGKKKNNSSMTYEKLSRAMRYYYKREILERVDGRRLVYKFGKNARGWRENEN
Summed up: as §1

The next experiment concerns the target T5, ELK3 (Homo sapiens, UniProt P41970 1-407).
T5 sequence: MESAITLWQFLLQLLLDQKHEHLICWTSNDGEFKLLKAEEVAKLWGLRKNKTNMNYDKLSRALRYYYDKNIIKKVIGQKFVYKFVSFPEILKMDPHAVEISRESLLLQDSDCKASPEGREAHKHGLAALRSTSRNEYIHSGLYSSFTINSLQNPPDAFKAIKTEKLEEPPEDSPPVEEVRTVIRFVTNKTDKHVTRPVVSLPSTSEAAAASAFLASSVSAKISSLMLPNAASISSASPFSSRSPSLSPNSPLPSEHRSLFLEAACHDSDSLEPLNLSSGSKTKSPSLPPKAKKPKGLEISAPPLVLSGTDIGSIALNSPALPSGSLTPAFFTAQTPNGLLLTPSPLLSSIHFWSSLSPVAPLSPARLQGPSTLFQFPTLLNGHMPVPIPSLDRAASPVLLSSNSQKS
Summed up:
as §1

A further experiment has as its target T6, SPIC (Homo sapiens, UniProt Q8N5J4 1-248).
T6 sequence: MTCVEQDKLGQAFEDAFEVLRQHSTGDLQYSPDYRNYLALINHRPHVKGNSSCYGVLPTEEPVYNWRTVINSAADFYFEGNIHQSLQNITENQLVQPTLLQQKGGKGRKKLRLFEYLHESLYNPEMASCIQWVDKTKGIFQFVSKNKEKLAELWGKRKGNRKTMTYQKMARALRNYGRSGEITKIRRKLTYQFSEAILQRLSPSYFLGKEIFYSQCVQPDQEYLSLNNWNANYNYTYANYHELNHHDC
Summed up: as §1

The next experiment addresses ELF4 (Homo sapiens, UniProt Q99607 1-663). The procedure, abridged:
as §1

In the next experiment the target is T7, ETV2 (Homo sapiens, UniProt O00321 1-342).
T7 sequence: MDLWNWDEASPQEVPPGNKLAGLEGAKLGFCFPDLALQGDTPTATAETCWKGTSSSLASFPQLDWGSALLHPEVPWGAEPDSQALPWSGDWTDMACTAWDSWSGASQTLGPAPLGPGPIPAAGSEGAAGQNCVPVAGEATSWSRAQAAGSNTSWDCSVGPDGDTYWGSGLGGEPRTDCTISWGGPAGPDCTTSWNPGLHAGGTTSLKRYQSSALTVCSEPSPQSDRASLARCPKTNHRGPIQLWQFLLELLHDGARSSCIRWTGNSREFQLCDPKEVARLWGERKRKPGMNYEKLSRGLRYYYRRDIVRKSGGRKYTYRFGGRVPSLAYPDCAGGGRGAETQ
Summed up: as §1

Another experiment concerns the target T8, ETV3L (Homo sapiens, UniProt Q6ZN32 1-361).
T8 sequence: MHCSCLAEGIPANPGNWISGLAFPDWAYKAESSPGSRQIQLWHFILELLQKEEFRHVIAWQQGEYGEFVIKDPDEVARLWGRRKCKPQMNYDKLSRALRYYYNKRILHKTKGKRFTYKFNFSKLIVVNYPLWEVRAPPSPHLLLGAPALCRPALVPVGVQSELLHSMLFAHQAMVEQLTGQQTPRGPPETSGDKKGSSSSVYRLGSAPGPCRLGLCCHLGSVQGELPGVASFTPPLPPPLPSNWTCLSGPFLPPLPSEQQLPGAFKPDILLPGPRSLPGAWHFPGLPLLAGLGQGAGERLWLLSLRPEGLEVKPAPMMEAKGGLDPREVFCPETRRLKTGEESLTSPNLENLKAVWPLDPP
Summed up:
as §1

The target of another experiment is T9, ETV7 (Homo sapiens, UniProt Q9Y603 1-341).
T9 sequence: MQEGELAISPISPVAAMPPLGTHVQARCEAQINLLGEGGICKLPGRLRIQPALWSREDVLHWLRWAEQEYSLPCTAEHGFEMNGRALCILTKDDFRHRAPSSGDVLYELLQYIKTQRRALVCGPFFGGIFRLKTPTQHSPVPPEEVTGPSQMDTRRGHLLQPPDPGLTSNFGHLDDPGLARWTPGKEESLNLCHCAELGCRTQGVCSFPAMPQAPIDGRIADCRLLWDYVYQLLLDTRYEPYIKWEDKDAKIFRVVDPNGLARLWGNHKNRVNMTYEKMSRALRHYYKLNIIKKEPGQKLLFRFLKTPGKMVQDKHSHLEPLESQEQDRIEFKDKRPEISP
Summed up:
as §1

A further experiment concerns the target T10, ETV3 (Homo sapiens, UniProt P41162-2 1-143).
T10 sequence: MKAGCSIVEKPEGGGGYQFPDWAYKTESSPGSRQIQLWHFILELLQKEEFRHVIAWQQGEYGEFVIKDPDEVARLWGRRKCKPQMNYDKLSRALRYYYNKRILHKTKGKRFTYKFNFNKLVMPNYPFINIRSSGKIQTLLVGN
Summed up:
as §1

For another experiment, the target named is ETV6 (Homo sapiens, UniProt P41212 1-452). The procedure, abridged: as §1
The next experiment addresses SPIB (Homo sapiens, UniProt Q01892 1-262). The procedure, abridged:
as §1

In the next experiment the target is T11, ELF3 (Homo sapiens, UniProt P78545 1-371).
T11 sequence: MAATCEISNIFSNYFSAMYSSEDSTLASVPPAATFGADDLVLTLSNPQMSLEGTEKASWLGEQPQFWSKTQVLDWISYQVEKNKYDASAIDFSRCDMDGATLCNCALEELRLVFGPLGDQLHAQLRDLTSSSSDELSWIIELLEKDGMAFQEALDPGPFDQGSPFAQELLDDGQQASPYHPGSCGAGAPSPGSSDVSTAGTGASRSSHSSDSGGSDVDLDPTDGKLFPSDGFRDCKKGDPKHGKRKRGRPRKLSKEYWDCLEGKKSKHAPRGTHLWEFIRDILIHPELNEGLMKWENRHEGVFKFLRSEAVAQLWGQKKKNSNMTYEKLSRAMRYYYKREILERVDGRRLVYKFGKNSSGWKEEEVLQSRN
The procedure, abridged: as §1

For another experiment, the target named is ETV1 (Homo sapiens, UniProt P50549 1-477). The procedure, abridged: as §1
Another experiment addresses T12, ERF (Homo sapiens, UniProt P50548 1-548).
T12 sequence: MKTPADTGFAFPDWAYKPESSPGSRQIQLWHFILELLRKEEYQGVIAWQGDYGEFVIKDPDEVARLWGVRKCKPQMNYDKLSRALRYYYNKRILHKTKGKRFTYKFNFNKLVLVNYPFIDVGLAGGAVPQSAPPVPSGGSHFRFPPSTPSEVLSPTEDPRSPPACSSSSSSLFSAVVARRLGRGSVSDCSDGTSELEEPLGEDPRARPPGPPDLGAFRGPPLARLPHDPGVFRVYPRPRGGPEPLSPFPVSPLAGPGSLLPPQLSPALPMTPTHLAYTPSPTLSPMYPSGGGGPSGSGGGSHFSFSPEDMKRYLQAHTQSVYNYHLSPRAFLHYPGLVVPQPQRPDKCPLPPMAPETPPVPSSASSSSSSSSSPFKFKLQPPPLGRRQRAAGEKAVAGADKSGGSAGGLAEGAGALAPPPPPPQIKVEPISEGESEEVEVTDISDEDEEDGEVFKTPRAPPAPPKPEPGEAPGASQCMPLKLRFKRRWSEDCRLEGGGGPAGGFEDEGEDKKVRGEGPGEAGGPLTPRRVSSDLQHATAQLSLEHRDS
Summed up:
as §1

Sequence of ELF1 (P32519 whole entry): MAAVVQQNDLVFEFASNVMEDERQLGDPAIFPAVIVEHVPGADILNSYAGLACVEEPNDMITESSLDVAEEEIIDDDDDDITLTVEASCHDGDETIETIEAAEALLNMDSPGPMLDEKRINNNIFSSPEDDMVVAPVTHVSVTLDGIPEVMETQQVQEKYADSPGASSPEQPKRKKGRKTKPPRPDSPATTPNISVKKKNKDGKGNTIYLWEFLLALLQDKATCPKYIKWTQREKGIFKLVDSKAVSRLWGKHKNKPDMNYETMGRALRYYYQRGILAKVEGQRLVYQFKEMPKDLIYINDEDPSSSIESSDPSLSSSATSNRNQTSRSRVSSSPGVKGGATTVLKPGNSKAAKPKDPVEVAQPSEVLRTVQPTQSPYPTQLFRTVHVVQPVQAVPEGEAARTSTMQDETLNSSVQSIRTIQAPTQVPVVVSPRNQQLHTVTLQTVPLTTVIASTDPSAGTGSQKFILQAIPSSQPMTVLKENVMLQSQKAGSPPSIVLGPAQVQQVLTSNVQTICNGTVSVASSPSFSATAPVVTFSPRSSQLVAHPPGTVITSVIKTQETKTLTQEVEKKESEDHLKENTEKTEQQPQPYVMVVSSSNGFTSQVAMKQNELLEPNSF
Sequence of ELF4 (Q99607 whole entry): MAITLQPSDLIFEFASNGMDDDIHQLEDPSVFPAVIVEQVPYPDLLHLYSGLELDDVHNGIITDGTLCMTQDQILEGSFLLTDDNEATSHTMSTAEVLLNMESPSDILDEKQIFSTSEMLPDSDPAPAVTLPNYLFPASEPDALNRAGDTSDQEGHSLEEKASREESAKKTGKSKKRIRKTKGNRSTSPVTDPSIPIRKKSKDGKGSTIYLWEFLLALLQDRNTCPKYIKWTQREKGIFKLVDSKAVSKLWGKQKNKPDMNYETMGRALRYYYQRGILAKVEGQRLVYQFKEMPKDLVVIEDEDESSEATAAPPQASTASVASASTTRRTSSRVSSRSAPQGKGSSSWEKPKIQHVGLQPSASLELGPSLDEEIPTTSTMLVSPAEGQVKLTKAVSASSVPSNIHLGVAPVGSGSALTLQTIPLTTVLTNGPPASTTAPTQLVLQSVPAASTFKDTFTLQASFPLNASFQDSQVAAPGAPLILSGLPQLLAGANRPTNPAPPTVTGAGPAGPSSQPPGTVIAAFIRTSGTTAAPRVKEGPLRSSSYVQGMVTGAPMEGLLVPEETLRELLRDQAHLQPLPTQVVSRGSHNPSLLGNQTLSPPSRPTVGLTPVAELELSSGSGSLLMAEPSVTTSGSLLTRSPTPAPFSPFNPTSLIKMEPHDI
Sequence of ETV6 (P41212 whole entry): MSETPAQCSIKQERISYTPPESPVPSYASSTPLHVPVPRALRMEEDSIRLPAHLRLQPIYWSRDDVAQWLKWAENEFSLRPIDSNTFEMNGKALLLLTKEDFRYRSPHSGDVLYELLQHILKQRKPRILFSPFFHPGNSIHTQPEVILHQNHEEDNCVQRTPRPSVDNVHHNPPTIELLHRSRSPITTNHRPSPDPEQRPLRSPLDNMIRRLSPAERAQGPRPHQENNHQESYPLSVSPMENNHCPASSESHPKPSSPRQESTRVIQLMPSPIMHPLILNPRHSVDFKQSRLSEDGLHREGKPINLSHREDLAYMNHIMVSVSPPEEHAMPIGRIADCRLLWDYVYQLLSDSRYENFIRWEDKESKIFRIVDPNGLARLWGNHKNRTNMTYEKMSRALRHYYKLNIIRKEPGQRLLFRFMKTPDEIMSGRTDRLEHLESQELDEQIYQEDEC
Sequence of SPIB (Q01892 whole entry): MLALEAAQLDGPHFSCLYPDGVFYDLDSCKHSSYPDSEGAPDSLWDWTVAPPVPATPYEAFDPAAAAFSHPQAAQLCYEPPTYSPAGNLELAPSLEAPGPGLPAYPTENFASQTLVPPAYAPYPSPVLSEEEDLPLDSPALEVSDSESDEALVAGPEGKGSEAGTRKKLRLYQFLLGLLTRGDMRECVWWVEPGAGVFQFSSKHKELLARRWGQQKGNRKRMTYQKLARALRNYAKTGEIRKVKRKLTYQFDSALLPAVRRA
Sequence of ETV1 (P50549 whole entry): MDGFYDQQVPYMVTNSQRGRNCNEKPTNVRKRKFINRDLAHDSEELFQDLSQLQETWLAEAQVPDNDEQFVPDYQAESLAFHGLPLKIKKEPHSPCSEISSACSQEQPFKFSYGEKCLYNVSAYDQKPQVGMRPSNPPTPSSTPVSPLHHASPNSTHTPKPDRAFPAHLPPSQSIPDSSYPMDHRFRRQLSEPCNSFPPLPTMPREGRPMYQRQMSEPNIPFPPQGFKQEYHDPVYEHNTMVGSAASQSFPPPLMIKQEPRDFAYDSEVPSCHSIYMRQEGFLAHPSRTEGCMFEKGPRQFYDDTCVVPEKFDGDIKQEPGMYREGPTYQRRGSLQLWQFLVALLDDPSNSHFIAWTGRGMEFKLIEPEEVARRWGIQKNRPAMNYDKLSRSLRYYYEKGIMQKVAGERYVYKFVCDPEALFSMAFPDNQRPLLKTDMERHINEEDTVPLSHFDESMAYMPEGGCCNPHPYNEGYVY

Regarding CATGGC, the binding signal in the experiment with FLI1 is 1.1 fold enrichment (6-mer frequency, TF over GST control); with ELK1, 1.02 fold enrichment (6-mer frequency, TF over GST control); in the experiment with ERG it was 1.05 fold enrichment (6-mer frequency, TF over GST control); in the experiment with ELF1, 1.02 fold enrichment (6-mer frequency, TF over GST control); with EHF, 1.02 fold enrichment (6-mer frequency, TF over GST control); with ELK3 it was 1.04 fold enrichment (6-mer frequency, TF over GST control). Also, the binding signal with SPIC was 1.05 fold enrichment (6-mer frequency, TF over GST control); with ELF4 it was 1.02 fold enrichment (6-mer frequency, TF over GST control); in the experiment with ETV2, 1.04 fold enrichment (6-mer frequency, TF over GST control); in the experiment with ETV3L it was 1.02 fold enrichment (6-mer frequency, TF over GST control); in the experiment with ETV7, 1.07 fold enrichment (6-mer frequency, TF over GST control); in the experiment with ETV3 it was 1.05 fold enrichment (6-mer frequency, TF over GST control). Also, the binding signal with ETV6 was 1 fold enrichment (6-mer frequency, TF over GST control).
For TGATTG, the binding signal in the experiment with FLI1 was 1.16 fold enrichment (6-mer frequency, TF over GST control); with ELK1, 1.16 fold enrichment (6-mer frequency, TF over GST control); in the experiment with ERG it was 1.08 fold enrichment (6-mer frequency, TF over GST control); with ELF1, 1.06 fold enrichment (6-mer frequency, TF over GST control); with SPIB, 1.09 fold enrichment (6-mer frequency, TF over GST control); with ELK3, 1.11 fold enrichment (6-mer frequency, TF over GST control). The binding signal with SPIC is 1.05 fold enrichment (6-mer frequency, TF over GST control); with ELF4 it was 1.02 fold enrichment (6-mer frequency, TF over GST control); in the experiment with ETV2, 1.06 fold enrichment (6-mer frequency, TF over GST control); with ELF3 it was 1.05 fold enrichment (6-mer frequency, TF over GST control); in the experiment with ETV1 it was 1.1 fold enrichment (6-mer frequency, TF over GST control); in the experiment with ERF, 1.13 fold enrichment (6-mer frequency, TF over GST control). Moreover, the binding signal in the experiment with ETV3L is 1.09 fold enrichment (6-mer frequency, TF over GST control); with ETV7, 1.05 fold enrichment (6-mer frequency, TF over GST control); with ETV3 it was 1.05 fold enrichment (6-mer frequency, TF over GST control); with ETV6, 1.04 fold enrichment (6-mer frequency, TF over GST control).

For the origin of these results see article PMC7862700, “An all-to-all approach to the identification of sequence-specific readers for epigenetic DNA modifications on cytosine”.
